ST2 inh = blocks human ST2 binding to IL-33 | 78,000 tested, 2.3% active | Q01638 | AlphaLISA ST2-Fc/biotin-IL-33 interaction, 1 h | inhibition, % for hits at 17 µM; in the data active = inhibition above about 30%
Target sequence (Q01638 whole entry, looked up): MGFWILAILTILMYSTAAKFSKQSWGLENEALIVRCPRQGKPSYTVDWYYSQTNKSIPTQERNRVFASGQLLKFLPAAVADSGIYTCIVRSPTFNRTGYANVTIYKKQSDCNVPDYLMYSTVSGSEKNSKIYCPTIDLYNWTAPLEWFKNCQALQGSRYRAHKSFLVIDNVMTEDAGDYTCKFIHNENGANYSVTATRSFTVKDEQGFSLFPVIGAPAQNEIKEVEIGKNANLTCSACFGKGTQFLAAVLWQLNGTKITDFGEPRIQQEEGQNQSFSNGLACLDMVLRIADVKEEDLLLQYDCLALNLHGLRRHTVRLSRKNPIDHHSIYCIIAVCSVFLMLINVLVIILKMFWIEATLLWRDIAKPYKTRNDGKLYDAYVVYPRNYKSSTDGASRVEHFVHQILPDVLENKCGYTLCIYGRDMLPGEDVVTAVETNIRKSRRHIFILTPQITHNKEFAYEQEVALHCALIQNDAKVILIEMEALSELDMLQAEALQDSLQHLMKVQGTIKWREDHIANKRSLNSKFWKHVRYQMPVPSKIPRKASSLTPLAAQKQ
* marks the source's active call; other numbers are inactive results; i = inactive. Shown is part of a subset that was picked to be rich in hits.

SMILES | ST2 inh
COc1ccc(N2CCN(Cc3ccc(Cl)c(Cl)c3)CC2)cc1 | 35.0%*
COc1ccc(-c2cc([C@H]3CN4CC[C@H]3C[C@@H]4CNC(=O)C3CCCCC3)n(C)n2)cc1OC | i
C=C[C@H]1CN2CC[C@H]1C[C@@H]2CNC(=S)NCc1ccccc1 | i
Cc1cccc2cc(CN3CCCN4CCC[C@H]4C3)c(=O)[nH]c12 | i
COc1ccc(-c2ccc3n(c2=O)C[C@H]2C[C@@H]3CN(C(=O)c3ccc(C#N)cc3)C2)cc1 | i
O=S(=O)(NC[C@H]1C[C@@H]2CCN1C[C@@H]2CN1CCN(c2ccc(F)cc2)CC1)c1ccccc1 | i
COc1cc(CN2CCN(c3ccc(F)cc3)CC2)ccc1O | i
O=c1[nH]c2ccccc2c(=O)n1-c1ccc(Cl)cc1 | i
CCN1CCN(Cc2cccc(C)c2)CC1 | i
COc1ccc(/C=C/c2nc3ccccc3c(=O)n2-c2ccccc2OC)cc1 | 32.0%*
CN1[C@H]2CC[C@@H]1CN(c1ccnc(N)n1)CC2 | i
O=[N+]([O-])c1ccc(CN2CCN(Cc3ccccc3)CC2)cc1 | i
O=[N+]([O-])c1ccccc1CN1CC=C(c2ccc(F)cc2)CC1 | 30.0%*
COc1ccc(N2CCN(Cc3ccc(Cl)cc3)CC2)cc1 | 44.0%*
O=C(c1cnccn1)N1C[C@@H]2C[C@H](C1)c1c(-c3cccs3)ccc(=O)n1C2 | i
O=C(c1cncnc1)N1C[C@@H]2C[C@H](C1)c1ccc(-c3cccnc3)c(=O)n1C2 | i
Brc1cccc(CN2CCN(c3ccccc3)CC2)c1 | 31.0%*
OCC1CCCN1C1CC2CCC1C2 (stereo not given) | i
COc1cccc([C@@H]2CN(CCCn3ccnc3)[C@@H]3C4CCN(CC4)[C@@H]32)c1 | i
Clc1ccc(CN2CCN(c3ccccc3)CC2)cc1Cl | i
COc1ccc(-c2cc([C@H]3CN4CC[C@H]3C[C@@H]4CNC(=S)Nc3cc(C)cc(C)c3)n(C)n2)cc1OC | i
CCN1CCN(Cc2cccc(Br)c2)CC1 | i
Cc1cccc(-n2c(/C=C3\C(=O)Nc4ccccc43)nc3ccccc3c2=O)c1 | i
CN1C(=O)C(=Cc2cn(C)c3ccccc23)C(=O)N(C)C1=O | i
COCCC(=O)N1C[C@@H]2C[C@H](C1)c1ccc(-c3cccc(C(F)(F)F)c3)c(=O)n1C2 | i
SMILES | ST2 inh
Cc1ccc(S(=O)(=O)NC[C@H]2C[C@@H]3CCN2C[C@@H]3CN2CCN(c3ccccc3)CC2)cc1 | 33.0%*
Cc1cccc(N2CCN(Cc3ccc(F)cc3)CC2)c1C | i
O=[N+]([O-])c1cccc(CN2CC=C(c3ccc(F)cc3)CC2)c1 | 35.0%*
Cc1ccc(Cl)cc1N(C)C(=O)C1c2ccccc2C(=O)N2CCCCC12 (stereo not given) | i
CCOC(=O)c1c(C)n(C2CCCCC2)c2ccc(O)cc12 | i
COc1ccc(Cl)cc1/C=C/[N+](=O)[O-] | 97.0%*
O=C(O)CCC(=O)N1C[C@@H]2C[C@H](C1)c1ccc(-c3ccc4ccccc4c3)c(=O)n1C2 | i
CCOc1ccc(CN2CCN(c3ccccc3OC)CC2)cc1 | i
COc1ccc(OC)c(CN2CCN(c3ccc(Cl)cc3)CC2)c1 | 34.0%*
CCCS(=O)(=O)N1C[C@@H]2C[C@H](C1)c1c(-c3ccc4ccccc4c3)ccc(=O)n1C2 | i
O=C(O)c1[nH]c2ccccc2c1CC(=O)N1CCN(Cc2ccc3c(c2)OCO3)CC1 | i
Cc1ccccc1N1CCN(Cc2ccccc2)CC1 | i
Cc1cccc(-n2c(-c3cccnc3)nc3ccccc3c2=O)c1 | 46.0%*
O=C(NCc1ccccc1)[C@H]1CN2CCC1C[C@@H]2Cn1cc(-c2ccccc2)nn1 (stereo not given in full) | i
O=[N+]([O-])c1ccccc1CN1CCN(c2ccc(Cl)cc2)CC1 | i
O=S(=O)(NC[C@H]1C[C@@H]2CCN1C[C@@H]2CN1CCN(c2ccccc2)CC1)c1ccccc1 | i
COc1ccc(Br)cc1C1N(c2ccccn2)C(=O)C2CCCN21 (stereo not given) | i
CCN1CCN(Cc2cc(C)ccc2C)CC1 | i
COc1ccc(C2NCCc3[nH]cnc32)c(OC)c1 (stereo not given) | i
CC(C)SCC(=O)N1CCC2(CCN(C)C2)CC1 | i
O=C(c1ccncc1)N1C[C@@H]2C[C@H](C1)c1c(-c3ccc(Cl)cc3)ccc(=O)n1C2 | i
Clc1cccc(N2CCN(Cc3ccccc3Cl)CC2)c1 | i
CN(Cc1ccccc1)Cc1cn(C[C@H]2CC3CCN2C[C@@H]3C(=O)NCc2ccc3c(c2)OCO3)nn1 (stereo not given in full) | i
Cc1cccc(N2CCN(Cc3ccc(N(C)C)cc3)CC2)c1C | 54.0%*
COc1ccc2c(c1)c(CCN)c(C)n2Cc1ccccc1 | 38.0%*
SMILES | ST2 inh
CC[C@H]1CN2CC[C@H]1C[C@@H]2CNC(=S)Nc1cccc2ccccc12 | i
CN1CCC2(CCN(CCN)CC2)C1 | i
Cn1nc(C2CCCCC2)cc1[C@H]1CN2CC[C@H]1C[C@@H]2CNC(=O)COc1ccccc1 | i
COc1ccc(OC)c(CN2CCN(C)CC2)c1 | i
C#CCOc1c(I)cc(/C=C/[N+](=O)[O-])cc1OC | i
COc1ccc(N2CCN(Cc3cc(Br)ccc3OC)CC2)cc1 | 41.0%*
CCN1CCN(Cc2ccc(Cl)cc2)CC1 | i
CC(C)NC(C)C(=O)c1ccc2c(c1)CCCC2 (stereo not given) | i
COc1cc(C)c(CN2CCN(c3ccccc3)CC2)cc1C | 31.0%*
O=C(c1ccco1)N1C[C@@H]2C[C@H](C1)c1ccc(-c3cccc(C(F)(F)F)c3)c(=O)n1C2 | i
CC[C@H]1CN2CC[C@H]1C[C@@H]2CNC(=S)NCCOC | i
COc1ccc(CN2CCN(c3ccccc3Cl)CC2)c(OC)c1 | i
CN1CCN(Cc2ccc(Cl)c(Cl)c2)CC1 | i
Cn1nc(-c2cccs2)cc1[C@H]1CN2CC[C@H]1C[C@@H]2CO | i
Cc1cccc(CN2CCN(c3ccc([N+](=O)[O-])cc3)CC2)c1 | 42.0%*
COc1ccccc1-c1cc([C@H]2CN3CC[C@H]2C[C@@H]3CO)n(C)n1 | i
OC1CCN(Cc2cccnc2)CC1 | i
CCN1CCN(Cc2ccc(OC)c(OC)c2)CC1 | i
CCCCCOc1ccc2c(c1)oc(=O)c1ccccc12 | i
CCOc1ccc(CN2CCN(c3ccccc3C)CC2)cc1 | i
CCN(CC)C(=O)Cn1cc(/C=C2\C(=O)NC(=O)N(c3ccccc3F)C2=O)c2ccccc21 | i
C=C[C@H](O)C#CC#C[C@@H](O)/C=C\CCCCCCC | i
O=c1c2ccccc2nc(-c2ccccc2)n1-c1ccccc1 | i
Cc1cccc(NC(c2ccc(N(C)C)cc2)c2ccc3ccc(C)nc3c2O)n1 (stereo not given) | 44.0%*
Cc1ccccc1C(=O)NC(Oc1ccccc1[N+](=O)[O-])C(Cl)(Cl)Cl (stereo not given) | i
SMILES | ST2 inh
CC(C)CN1C[C@@H]2OCC(=O)N(CC(N)=O)[C@@H]2C1 | i
O=C(c1coc2ccccc12)N1C[C@@H](c2ccccc2)[C@@H]2[C@H]1C1CCN2CC1 | i
CCSc1nnc(NC(=O)c2cccn(Cc3ccc(Br)cc3)c2=O)s1 | i
Cc1cccc(N2CCN(Cc3ccccc3)CC2)c1C | i
CCN(CCNc1ccc([N+](=O)[O-])c2cccnc12)S(=O)(=O)c1ccccc1 | i
CN(C)c1ccc(-c2cc([C@H]3CN4CC[C@H]3C[C@@H]4CNC(=O)COc3ccccc3)n(C)n2)cc1 | i

Source: PubChem (Paczesny and Yang Labs, IUPUI and University of Michigan)
